Source: PubChem BioAssay
Jurkat NFkB inh: inhibitors of induced NF-kB luciferase reporter, primary screen, TCR NF-kB activation inhibitor project, cell-based, luminescence, uHTS | Jurkat, PMA/ionomycin-induced NF-kB luciferase reporter | inhibition, % at 4 µM | 330,000 compounds, 0.53% hits; in the data active = inhibition above about 50%
Mdm2-MdmX inh: inhibitors of human Mdm2-MdmX association, primary screen, cell-based, luminescence, split luciferase, SaOS-2, uHTS. 330,000 compounds, 3% hits. AID 485346, 2010. Protein Mdm4 (Homo sapiens) + E3 ubiquitin-protein ligase Mdm2 (Homo sapiens), …. inhibition, % at 8 µM. SaOS-2 split-luciferase Mdm2/MdmX complementation;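 active = inhibition of at least 50% at 8 µM in the primary screen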
Gli-Sufu antag: Gli-Sufu pathway antagonists, primary screen, luciferase luminescence, Sufu-KO-LIGHT cells, uHTS. Sufu-KO-LIGHT fibroblasts, Gli luciferase reporter luminescence. inhibition, % at 5 µM. 340,000 compounds, 0.74% hits;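 active = inhibition above about 55%, limit read from the data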;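 note: 0% = DMSO-treated cells and 100% = wells with medium but no cells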
697 NFkB inh: inhibitors of PMA/ionomycin-induced NF-kB reporter, 697 cells, primary screen, B-cell NF-kB inhibitor project, cell-based, luminescence, uHTS. 330,000 compounds, 0.33% hits. AID 435022, 2010. inhibition, % at 4 µM. 697 B-cell NF-kB luciferase reporter, 16 h; in the data active = inhibition above about 35%
Beta cell apopt: inhibitors of cytokine-induced beta cell apoptosis, primary screen, luminescence. INS-1E cytokine-induced death, ATP luminescence, 48 h; percent of positive-control rescue, neutral wells zero. protection from apoptosis, % (test concentration not listed). 300,000 compounds, 0.8% hits;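 active = Every replicate reaches about 75%, or at least half do and their mean reaches it too, limit read from the data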;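 note: 0% = cytokine-treated negative control wells and 100% = positive control rescue; higher means more ATP so stronger rescue from cytokine killing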
CSC inhib: cancer stem cell viability inhibitors, primary screen, luminescence; 300,000 compounds, 1.1% hits; cancer stem cell-like cells viability; inhibition, % at 7.5 µM; in the data active = inhibition above about 75%; tested in HMLE shEcad cells
Mdm2-MdmX conf: Mdm2-MdmX complex disruptors, retested hits, confirmation, luminescence, single concentration; shares compounds with Mdm2-MdmX inh; Mdm2-MdmX binding, luminescent assay; inhibition, % at 8 µM; 10,000 compounds, 55% hits; in the data active = inhibition above about 40%
Full FLuc ctr: full-length luciferase signal inhibition, confirmation, counter-screen for Mdm2/MdmX interaction inhibitor project, cell-based, single concentration, SaOS-2; shares compounds with Mdm2-MdmX inh; SaOS-2 full-length luciferase counterscreen, luminescence; inhibition, % at 8 µM; 6,200 compounds, 77% hits; AID 504607, 2011;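 active = mean inhibition at 8 µM reaching about 37%, which flags the compound as non-specific, limit read from the data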;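 note: p53-null SaOS-2 cells with luciferase driven by a doxycycline-inducible promoter; compound on cells about two nights before reading with doxycycline added after day one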
Active calls of the source: *; nt = no result shown. A selection: hits, their analogues and other compounds. The true share with any hit is near 4.5%.

SMILES	Jurkat NFkB inh	Mdm2-MdmX inh	Gli-Sufu antag	697 NFkB inh	Beta cell apopt	CSC inhib	Mdm2-MdmX conf	Full FLuc ctr
O=C(Nc1ccc(O)c2c(=O)cc(-c3cccc(Cl)c3)oc12)c1cccc(Cl)c1	3	81*	-23	-14	nt	31	-9	nt
CC(C)c1ccc(Nc2nnc(SC3CCOC3=O)s2)cc1 (stereo not drawn)	1	52*	-5	-11	-9	-10	-3	nt
COc1ccc(CC(=O)Nc2ccc(-c3noc(-c4ccc(Cl)cc4)n3)cc2)cc1	22	91*	0	7	36	21	10	nt
COc1ccccc1N1CCN(CC(=O)c2c(C)[nH]c3ccccc23)CC1	16	0	-6	16	-2	8	nt	nt
CN1C(=O)NC(=O)C1c1ccccc1 (stereo not drawn)	nt	nt	-4	nt	nt	nt	nt	nt
O=C1CN(S(=O)(=O)c2cccc(Br)c2)CCN1	5	11	-1	-8	-2	nt	nt	nt
C[C@H]1Oc2ccccc2C(=O)C1C(=O)c1ccccc1 (stereo partly drawn)	1	17	-3	12	8	0	nt	nt
COc1ccc(Cn2c(C)c(C)c(C#N)c2NC(=O)Nc2ccccc2)cc1	10	36	-12	11	3	1	nt	nt
NC(=O)CN1C(=O)C(O)(CC(=O)/C=C\c2ccc3c(c2)OCO3)c2ccccc21 (stereo not drawn)	7	6	-7	-8	-11	-4	nt	nt
COc1ccc(O)c(/C=N/NC(=O)c2cccc(N3CCCC3=O)c2)c1	14	55*	7	-14	94*	nt	57*	56*
Cc1ccc(-c2cc(C(F)F)n3ncc(C(=O)N4CCCc5ccccc54)c3n2)cc1	-9	16	9	8	7	-18	nt	nt
CCOc1ccccc1-c1nc(-c2ccc(NC(=O)Cc3ccc(OC)cc3)cc2)no1	-8	57*	-86	-25	15	16	37	nt
COc1ccc2oc(/C=C/N(C)C)c(C(=O)c3ccc(Cl)cc3)c2c1	-10	79*	-3	25	-4	40	26	nt
Cc1ccc(NS(=O)(=O)c2ccc(-c3cnc(C4CC4)o3)cc2)cc1	40	53*	-6	-60	19	65	51*	50*
COc1ccc(C(=O)O/N=C(\N)Cc2cccs2)cc1OC	4	86*	-5	-65	0	-3	51*	68*
CC1CN(S(=O)(=O)c2cccc(C(=O)N(Cc3nnc(-c4ccccc4Cl)o3)C3CC3)c2)CC(C)O1 (stereo not drawn)	0	14	6	1	10	-14	nt	nt
CCOC(=O)c1ccc(NC(=O)CSc2ccc(-c3ccccn3)nn2)cc1	14	70*	-7	-19	5	3	53*	59*
O=C(Nc1ccc2c(c1)OCO2)c1cc2nc(C3CC3)cc(C(F)(F)F)n2n1	nt	nt	-2	nt	nt	nt	nt	nt
CC(C)(CO)CNC(=O)CCc1nnc(-c2ccc(-c3ccccc3)cc2)o1	-17	0	1	-6	nt	-3	nt	nt
COC(=O)C1=C(C)N(Cc2ccccc2)C(=NCc2cccc(C(F)(F)F)c2)N[C@H]1c1cccc(F)c1	3	95*	-11	9	111*	111*	73*	40*
N=c1c2c(-c3ccccc3)c(-c3ccccc3)n(Cc3ccco3)c2ncn1CCO	33	82*	7	-24	9	37	61*	57*
Cc1ccnc2nc(C(=O)OCC(=O)N(CC(C)C)C3CCS(=O)(=O)C3)nn12 (stereo not drawn)	-9	13	-4	7	-5	nt	nt	nt
c1ccc2c(c1)CCc1ccccc1C2=C1CCNCC1	4	67*	8	-2	-10	18	49*	73*
